Assay results as given in ChEMBL document CHEMBL4888484, “Replenishing the malaria drug discovery pipeline: Screening and hit evaluation of the MMV Hit Generation Library 1 (HGL1) against asexual blood stage Plasmodium falciparum ,using a nano luciferase reporter read-out” (2022).
About 410 (8.5%) of roughly 4,800 compounds showed an effect of 50% or more. The sample holds strong results, similar compounds and a random draw of the others, so the mix is not that of the screen.

What follows are compounds tested on Plasmodium falciparum (assay: Confirmatory screen in NF54 pLDH assay, in single point, at 2uM, 72h). Conditions: timepoint 72 hour.
Format: functional, Erythrocyte

Row | Structure (SMILES) | % Inhibition [%]
1 | CC(C)N(CCS(C)(=O)=O)C(=O)NCc1ccco1 | 10
2 | Cn1ncn(CC(=O)c2cccc(Cl)c2Cl)c1=O | -14
3 | Cc1ccc(F)cc1NC(=O)N1CCC12CCC2 | 11
4 | O=C(N[C@H]1CCCc2occc21)c1ccco1 | 7
5 | Cc1ccc(S(=O)(=O)c2c(NS(=O)(=O)c3ccccc3)n(CCc3ccccc3)c3nc4ccccc4nc23)cc1 | 102
6 | CCOC(=O)c1c(CN2CCCC2)n(C)c2cc(-c3cccnc3)c(O)c(Cn3ccnc3)c12 | 68
7 | Cc1nc(NC(=O)c2ccn(COc3ccc(F)c(Cl)c3)n2)sc1C | -8
8 | CCCN1CCN(S(=O)(=O)c2cccc3nonc23)CC1 | 11
9 | CC[C@H]1CN2C=NC(N3CCN(C(=O)Cc4ccccc4)CC3)=CC2=N1 | 25
10 | Cc1cccnc1C(F)(F)C(=O)Nc1cc(C)c(O)c(C)c1 | 11
11 | CCOc1ccc(-c2cc3c(=O)n(CCC(=O)N4CCCC4)ccn3n2)cc1 | 7
12 | N#Cc1c(N2CCCCC2)ncc2c(=O)c3ccccc3[nH]c12 | 8
13 | Cc1onc(N)c1S(=O)(=O)Nc1ccncc1 | -2
14 | Fc1ccc(COc2ccc3ccccc3c2CNc2ccc(Br)cc2)cc1 | 10
15 | CN(Cc1ccn(C)n1)C(=O)c1cc(S(=O)(=O)N(C)C)c(Cl)cc1Cl | 8
16 | O=S(=O)(Cc1cc(Cl)cc(Cl)c1)NCCCCn1ccnc1 | -11
17 | c1cc(-c2nc3cc4ccccc4cc3[nH]2)nc(-c2nc3cc4ccccc4cc3[nH]2)c1 | 97
18 | COc1cc(C(=O)NC(C)(C)c2c(C)noc2C)on1 | 7
19 | CC(=O)c1cccc(NC(=O)Cn2c(=O)n(CCc3ccccc3)c(=O)c3ccccc32)c1 | 10
20 | CCN(CC)C(=O)c1cc(C)n(-c2ccc3c(c2)OCCO3)c1C | -3
21 | FC(F)(F)c1cnc(N2CCOC3(CCOCC3)CC2)s1 | 9
22 | CC(=O)N(C)CC(=O)Nc1ccccc1NCC1CCCCC1 | 12
23 | CC(=O)c1ccc(N2CCN(C(=O)c3nn[nH]c3Nc3ccc(C)c(C)c3)CC2)cc1 | 8
24 | N#CC1CCC(Nc2cnn(-c3ccncc3)c2)CC1 (stereo not given) | 11
25 | Cc1ccnc(-n2nccc2NC(=O)[C@H](C)Oc2ccccc2)c1 | 0

Row | Structure (SMILES) | % Inhibition [%]
26 | COc1ccc(CC[C@H](C)NC(=O)NCCCN2CCCC2=O)cc1 | 11
27 | COc1nc(NC[C@H]2CCCN2C(C)C)ncc1F | 83
28 | Cc1nsc2ncn(C[C@H](O)COCc3ccco3)c(=O)c12 | 8
29 | CCOc1c(CNC[C@H](C)O)cc(Br)cc1OC | 5
30 | c1ccc(Oc2ccnc(NCC34COCCN3CCOC4)n2)cc1 | -13
31 | Cc1nc(CN2C(=O)C(=O)c3cc(Br)ccc32)cs1 | 9
32 | NS(=O)(=O)c1ccc(-c2noc(C3(c4cccc(F)c4)CCC3)n2)cc1 | -9
33 | CCc1ccc(NC(=O)Cn2c(=O)ncc3cc(S(=O)(=O)N4CCCC[C@@H]4C)ccc32)cc1 | 11
34 | O=C(Nc1cccc2cccnc12)c1cncc(Br)c1 | -8
35 | CC(C#N)CNCCC(C)c1ccccc1 (stereo not given) | 8
36 | Cc1c(C)n(C[C@@H](O)CNC2CCCC2)c2c(Cl)cccc12 | -18
37 | Cc1cc(N2C[C@H]3CC[C@@H](C2)[C@H]3N(C)C)nc(Nc2cccc(O)c2)n1 | 86
38 | Cc1ccnc2nc(C(=O)N(CC3CC3)CC(F)(F)F)nn12 | 10
39 | CC(C(=O)Nc1ncccn1)N1CCCC1Cn1cccn1 (stereo not given) | -8
40 | Cc1ncsc1C(=O)N1CCC2(CCCCC2)C1 | -22
41 | Cc1cc(-c2ccccc2)nc2sc(-c3ccccc3)c([O-])[n+]12 | 5
42 | COCCCn1c(NS(=O)(=O)c2ccc3ccccc3c2)c(S(=O)(=O)c2ccc(C)cc2)c2nc3ccccc3nc21 | 16
43 | CCCC(=O)N1CCC(OC(=O)c2cnc3ccc(F)cc3c2)CC1 | -10
44 | N=C(N)NCc1ccc(COCc2ccccc2)cc1 | 17
45 | c1cc(CN2CCN(C3CCCCCC3)CC2)ccn1 | -17
46 | Cc1ccc(N(C)CC(=O)N2CCC2)c(Br)c1 | -7
47 | CCOc1cc(CNC2CCCCC2)cc(Cl)c1OCc1ccc(C)cc1 | -4
48 | CC1CCCC(C)C12NC(=O)N(CN1CCN(CCOc3ccccc3Cl)CC1)C2=O (stereo not given) | 5
49 | CC1(C)COC(=O)[C@H]1OCN1CCCC1=O | -7
50 | COc1ccc2c(O)cc(-c3ccccc3)nc2c1 | 1

Row | Structure (SMILES) | % Inhibition [%]
51 | Cc1cnc(C2CCN(C(=O)[C@@H]3CNC(=O)O3)CC2)s1 | 2
52 | Cc1cc(NC(=O)C(=O)NC2CC(C)CC(C)(C)C2)n(-c2nc3c(c(=O)[nH]2)CCC3)n1 (stereo not given) | 84
53 | c1ccc2[nH]c(Nc3nc4ccccc4s3)nc2c1 | 14
54 | CC(C)(C)OC(=O)NC1CCN(c2ncc(C(=O)NCc3ccc(F)c(Cl)c3)c(N)n2)CC1 | -10
55 | NC(=O)c1ccc(C(F)(F)F)n(C[C@H](O)c2cc(Cl)ccc2Cl)c1=O | 60
56 | Cc1nnc2sc(-c3cnn(-c4ccccn4)c3C(F)(F)F)nn12 | -4
57 | O=C(NCCc1cccnc1)OCC(F)(F)F | -19
58 | Oc1ccccc1CNc1cccc2cccnc12 | 97
59 | N#Cc1c(NC(=O)CN2CCC[C@@H]2CO)sc2c1CCCCC2 | 0
60 | Cn1cc(-c2ccc(F)cc2)c2nc[nH]c(=O)c21 | 10
61 | CC(=O)C1(C(C)=O)[C@H](c2ccc(F)cc2)C1(C#N)C#N | -24
62 | N#CCc1ncc(CCN2C(=O)c3ccccc3C2=O)s1 | 7
63 | Cc1cc(C(=O)NCc2ccncc2)no1 | -10
64 | COc1cc2c(cc1OC)CN(C(=O)c1cccc(N3C(=O)C(C)(C)CS3(=O)=O)c1)CC2 | 3
65 | COc1ccccc1CC(=O)N(c1nc(C)cs1)C1CC1 | -8
66 | CC(C)(C)c1cc(N)c2ccccc2n1 | -6
67 | Cc1cc(C)c(C(=O)Cn2nc3ccc(-c4ccc(Cl)cc4)nn3c2=O)c(C)c1 | 10
68 | Fc1ccccc1N1CCN(c2c3c(nc4nc(Cc5ccc(Cl)cc5)nn24)CCCC3)CC1 | 7
69 | CCOc1ccc(-c2cc(NC(=O)c3cc(-c4cccnc4)nc4ccccc34)on2)cc1OCC | 98
70 | Cc1cnccc1NCCNCc1cccc(O)c1Cl | 101
71 | Cc1ccc(-c2ccc(CN(CC(=O)NCC(=O)O)C(C)C)s2)cc1 | 13
72 | COc1ccc(-[n+]2c(-c3ccccc3)cn3c2CCC3)cc1 | 59
73 | O=c1[nH]c2cc3c(cc2c(=O)n1Cc1nc(-c2ccc(Cl)cc2)no1)OCO3 | 9
74 | COc1ccc(CC(=O)NCc2nnc3n2CCC3)cc1 | 9
75 | C[C@@H](CN)N(C)c1ccnc2cc(Br)cnc12 | 96

Row | Structure (SMILES) | % Inhibition [%]
76 | O=C(CCn1nc2ccccn2c1=O)N1CC(CC(F)F)C1 | 6
77 | COc1cccc2c(=O)c3c([nH]c12)CCN(CC(=O)NCc1ccccc1Cl)C3 | 37
78 | Cc1ccnc(N2CCN(S(=O)(=O)Cc3ccon3)CC2)c1 | 15
79 | O=C(NC1CCCC1)N1CCN(S(=O)(=O)c2cccc(F)c2)CC1 | 2
80 | CC(C)(C)[C@H]1CCc2c(sc(NC(=O)C3(F)C(F)(F)C(F)(F)C(F)(F)C(F)(F)C3(F)F)c2C#N)C1 | 51
81 | COc1ccc(N(C)S(=O)(=O)c2ccsc2-c2nc(-c3cccnc3)no2)cc1Cl | -2
82 | C[C@H](C(=O)Nc1nccn2ccnc12)c1ccccc1 | 3
83 | CC(C)c1cccc(Nc2nc3ccncc3n(C(C)C)c2=O)c1 | 94
84 | CC(C)c1cc(=O)[nH]c(-n2nc(C3CC3)cc2NC(=O)COc2ccc3ccccc3c2)n1 | 65
85 | O=C1OCc2cc(NC(=O)[C@@H]3COc4ccccc4O3)ccc21 | 10
86 | Cc1cc2nc(C(=O)NC3CCN(Cc4ccccc4)CC3)c(=O)n(C)c2cc1C | -6
87 | O=C1c2ccccc2N[C@]2(C(=O)Nc3ccccc32)N1c1ccc2c(c1)OCO2 | -25
88 | COC[C@H](NCCc1cc(F)cc2c1OCOC2)C1CC1 | 82
89 | CCC(CC)C(=O)Nc1cccc(O)c1 | 7
90 | O=C(c1ccccc1)c1ccc(O)c(CN2CCCN(c3ccc(C(F)(F)F)cn3)CC2)c1O | 80
91 | C[C@H](Nc1ccc(N2CCOCC2)nc1)c1cccc(CO)c1 | 11
92 | O=C(Cc1ccc(N(Cc2cccc(F)c2)C(=O)c2cccc(F)c2)cc1)NCCN1CCCCC1 | 29
93 | CCC1CC(CC(=O)NS(=O)(=O)c2ccnn2C)CCO1 (stereo not given) | 0
94 | O=C(CN1C(=O)COc2ccccc21)N1CCC[C@H](c2nc3ccccc3s2)C1 | -13
95 | COc1cc(C=C(C(=O)Nc2ccccc2F)C(=O)Nc2ccccc2F)ccc1OCC(=O)Nc1cccc(C(F)(F)F)c1 | -18
96 | CN(C)c1nccc(NC[C@H](N)c2ccccc2)n1 | -12
97 | CC1=NN(S(=O)(=O)c2ccc(F)cc2)C(=O)c2ccccc2O1 | 5
98 | Cc1nn(C)c(NC(=O)CCc2c[nH]cn2)c1C | -7
99 | CS(=O)(=O)n1c(CCCc2ccccc2)nc2ccccc21 | 15
100 | Cc1cc([C@H](Nc2ccccn2)c2ccccc2)c(NC(=O)c2ccccc2)s1 | 3
